Screening data from PubChem BioAssay.
Only some compounds are listed: those with a hit (about 3.2% of all), similar ones and a draw of the others.
rCAG RNA binder – molecules binding r(CAG) RNA repeats | inhibition, % at 3 µM | AID 651821 | r(CAG) RNA repeat, TO-PRO-1 dye displacement fluorescence | 370,000 compounds, 1.3% hits;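 active means inhibition above the plate cutoff, the mean of all test compounds on that plate plus 3 SD, cut at about 35% in these data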;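 further: 0% = DMSO alone and 100% = 100 µM mitoxantrone as full dye displacement; higher means more dye released from RNA so lower well fluorescence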
sPLA2-III inh – Blocks human group III sPLA2 activity. QFRET BODIPY PC-A2 liposome hydrolysis, fluorescence. inhibition, % at 12.2 µM. 370,000 compounds, 0.56% hits;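 active means inhibition above mean plus 3 SD of compounds lying within the high and low control bounds, cut at about 19% in these data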;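 further: 0% = median of test compound wells and 100% = no enzyme DMSO wells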
Target sequence (Q9NZ20 whole entry, looked up): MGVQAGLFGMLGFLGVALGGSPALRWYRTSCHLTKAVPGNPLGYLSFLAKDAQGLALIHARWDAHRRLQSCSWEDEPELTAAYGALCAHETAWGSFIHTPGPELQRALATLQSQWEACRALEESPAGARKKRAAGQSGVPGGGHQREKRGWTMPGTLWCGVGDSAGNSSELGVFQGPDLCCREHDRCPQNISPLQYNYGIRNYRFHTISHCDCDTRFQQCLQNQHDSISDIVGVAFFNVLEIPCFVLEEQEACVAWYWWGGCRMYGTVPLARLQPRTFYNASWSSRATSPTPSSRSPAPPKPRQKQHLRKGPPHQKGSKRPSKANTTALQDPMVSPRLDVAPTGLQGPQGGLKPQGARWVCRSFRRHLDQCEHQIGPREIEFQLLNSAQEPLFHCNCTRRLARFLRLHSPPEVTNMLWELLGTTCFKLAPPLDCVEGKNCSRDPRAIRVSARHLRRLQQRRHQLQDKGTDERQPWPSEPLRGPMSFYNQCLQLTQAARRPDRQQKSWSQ
MsrA act – activators of bovine methionine sulfoxide reductase A. purified bovine MsrA, absorbance read-out. activation, % at 10.6 µM. 360,000 compounds, 0.3% hits. AID 602163; in the data active means activation above about 7.5%;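 further: 0% = vehicle and 100% = reference activator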
MsrA inhibitor – inhibits bovine methionine sulfoxide reductase A; inhibition, % at 15.5 µM; purified bovine MsrA, absorbance read-out; 360,000 compounds, 0.75% hits; in the data active means inhibition above about 4.5%;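 further: 0% = vehicle wells with enzyme and 100% = reference inhibitor wells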
PG9 binder – PG9 antibody binding by small molecule; TR-FRET gp120-PG9 antibody binding; inhibition, % at 6.7 µM; AID 624416; 360,000 compounds, 0.43% hits; in the data active means inhibition above about 8.5%
PG9 bind confirm – PG9 antibody binding, confirmed. inhibition, % at 6.7 µM. 1,500 compounds, 90% hits. TR-FRET PG9 antibody binding, biochemical. shares compounds with PG9 binder; in the data active means inhibition above about 9%
PGV04 counter – counter-screen for PG9 binders: binding control antibody PGV04; shares compounds with PG9 binder; TR-FRET PGV04 antibody-gp120 binding, biochemical; inhibition, % at 6.7 µM; 1,500 compounds, 95% hits; AID 651604; in the data active means inhibition above about 9.5%
Active calls of the source: *; nt = no result shown.

SMILES	rCAG RNA binder	sPLA2-III inh	MsrA act	MsrA inhibitor	PG9 binder	PG9 bind confirm	PGV04 counter
CC(=O)c1sc(NC(=O)COc2ccc(Br)cc2)nc1C	4.3	-2.3	-4.9	-0.1	18.3*	21.2*	60.2*
CCn1c(C(=O)NC2CCC(C)CC2)cc2sccc21 (centres undefined)	-5.9	-1.7	0.4	0.8	11.0*	4.5	8.3
COc1ccc(S(=O)(=O)NNC(=O)c2cc3c4ccccc4n(C)c3s2)cc1	9.7	-5.6	-6.4	-0.1	17.8*	18.9*	30.6*
O=C1COc2ccc(C(=O)COC(=O)c3ncc(Cl)c(Cl)c3Cl)cc2N1	-0.3	6.3	-1.5	0.2	10.7*	17.5*	27.4*
O=C1C2C3c4ccccc4C(c4ccccc43)C2C(=O)N1c1cccc2cccnc12 (centres undefined)	-2.5	-8.9	4.8	0.7	10.0*	4.9	7.1
O=C1OC2(c3ccccc31)c1ccccc1-c1ccccc12	4.5	11.9	-4.1	0.9	0.8	nt	nt
CCN(C)c1nc(C)nc2c1nnn2Cc1ccccc1	0.9	1.4	nt	nt	nt	nt	nt
COc1ccc(-c2csc(C)n2)cc1OC	-3.6	2.1	-4.1	-1.1	-0.3	nt	nt
O=C(N/N=C/c1ccccc1Cl)c1[nH]c2ccc(Br)cc2c1-c1ccccc1	2.2	3.6	-4.2	1.8	-0.7	nt	nt
Cc1cc(-n2c(C)cc(C(=O)COc3ccc(Cl)cc3C(N)=O)c2C)no1	5.9	10.9	-3.1	0.6	11.2*	20.5*	34.1*
COc1ccc(/C=C2/C(=N)N3N=C(CC(=O)N4CCCC4)SC3=NC2=O)cc1OC	17.3	-14.6	-4.3	-0.1	1.0	nt	nt
CN1C(=O)c2cc(NC(=O)Cc3ccccc3)ccc2OC[C@H]2O[C@H](CC(=O)O)CC[C@H]21	3.4	0.7	nt	nt	nt	nt	nt
Cc1cc(NCCCOC(C)C)n2c(nc3ccccc32)c1C#N	-0.3	-0.8	-1.7	0.1	10.7*	21.9*	32.6*
NC(=O)c1ccc(NC(=O)COC(=O)c2c[nH]c3ccccc23)cc1	2.6	-1.3	2.9	-1.1	10.0*	8.9*	16.2*
COc1ccc(C=O)cc1Cn1c(=O)n(CCC(=O)NCc2ccco2)c(=O)c2sccc21	-0.9	0.8	-5.5	-0.3	14.1*	7.2	17.2*
CC(C)C[C@H]1COc2cccc(N3CCSCC3)c2S(=O)(=O)N1C	1.2	7.5	nt	nt	nt	nt	nt
CCOc1ccc(CCNC(=O)c2ccc3[nH]ccc3c2)cc1OCC	nt	-3.6	nt	nt	nt	nt	nt
CCc1ccccc1NC(=O)NNC(=O)c1ccc2ccccc2c1O	6.0	12.3	-1.4	-0.4	-1.5	nt	nt
C#CCn1c(=NC(=O)c2ccco2)sc2cccc(Cl)c21	-2.4	8.8	-2.5	1.3	16.3*	16.0*	45.5*
CC(=O)N1CCN(C(=O)CCn2nnc3ccccc32)CC1	-0.3	0.1	nt	nt	nt	nt	nt
CC1=NOC(=O)/C1=C\c1ccc(-c2ccccc2Br)o1	23.5	-0.8	-0.5	-0.3	14.4*	29.9*	53.9*
Cc1c(C(=O)Nc2nccs2)oc2ccc(Br)cc12	4.0	3.4	-14.0	1.2	10.1*	11.5*	15.2*
COc1cccc(CNC(=O)COC(=O)/C(C#N)=C/c2ccc(N(C)C)cc2)c1	4.3	5.0	-4.6	-0.6	20.5*	35.8*	51.0*
O=C(N/N=C/C(Cl)=C\c1ccccc1)c1ccco1	-0.1	-6.5	-4.8	3.9	-3.9	nt	nt
C=CCOc1ccc(/C=N\NC(N)=S)cc1	0.9	10.9	-6.4	1.6	-1.1	nt	nt
O=C(Cc1cccc2ccccc12)Nc1ccc(-c2cc3ccccc3oc2=O)cc1	19.8	-16.1	-2.2	5.3*	18.5*	34.9*	44.5*
Cc1cc(NC(=O)c2cc(-c3ccccn3)nc3c(Cl)cccc23)no1	5.9	2.5	-3.6	0.5	33.3*	42.0*	62.1*
Cc1cc(NC(=O)c2cc(-c3ccccn3)nc3ccc(Br)cc23)no1	-1.4	2.8	-9.4	0.0	20.9*	32.4*	67.1*
